Source: publication PMC5700166

biological target: GST-Hu-p50 (Homo sapiens, UniProt P19838 7-356); assay: protein-binding microarray (PBM); PBM: ~300 nM protein, 6 mM HEPES pH 7.8, 80 mM KCl, 0.5 mM EDTA, 0.5 mM EGTA, 6% glycerol, 35 ng/ul poly-dIdC, 1% milk, 1 h, room temperature; Ap Aiptasia and Nv Nematostella (sea anemones) / Co Capsaspora / Aq Amphimedon (sponge) / Dm Drosophila / Hu human; RHD is the Rel homology domain; high values mean tight binding; settings: dsDNA, one strand shown
Sequence (P19838 7-356): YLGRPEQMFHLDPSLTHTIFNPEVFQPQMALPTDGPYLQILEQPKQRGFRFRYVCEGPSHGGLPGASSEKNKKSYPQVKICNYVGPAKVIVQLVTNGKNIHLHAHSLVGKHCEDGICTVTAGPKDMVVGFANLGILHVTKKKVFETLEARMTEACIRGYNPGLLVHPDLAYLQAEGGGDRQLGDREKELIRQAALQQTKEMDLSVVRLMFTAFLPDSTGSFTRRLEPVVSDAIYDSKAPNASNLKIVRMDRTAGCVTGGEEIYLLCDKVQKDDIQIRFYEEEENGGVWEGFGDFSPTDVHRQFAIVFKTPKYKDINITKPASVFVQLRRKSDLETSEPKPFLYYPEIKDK

Sequence	binding signal [z-score]
CCGATTAACATCAATTGGGAAATTGATGTTAATCGGGTCTTGATTCGCTTGACGCTGCTG	2.69
CCGATTAACATCAGGGGAACTCATGATGTTAATCGGGTCTTGATTCGCTTGACGCTGCTG	4.82
CCGATTAACATCAGGGAACGCCCTGATGTTAATCGGGTCTTGATTCGCTTGACGCTGCTG	2.04
CCGATTAACATCAAAATTCCCTCTGATGTTAATCGGGTCTTGATTCGCTTGACGCTGCTG	5.19
CCGATTAACATCAAAGGGAATTCTGATGTTAATCGGGTCTTGATTCGCTTGACGCTGCTG	4.99
CCGATTAACATCAACCAATCCCCTGATGTTAATCGGGTCTTGATTCGCTTGACGCTGCTG	4.9
CCGATTAACATCAGGAAATACCATGATGTTAATCGGGTCTTGATTCGCTTGACGCTGCTG	1.08
CCGATTAACATCAACCAATTCCCTGATGTTAATCGGGTCTTGATTCGCTTGACGCTGCTG	2.54
CCGATTAACATCAGAGTTTTCCCTGATGTTAATCGGGTCTTGATTCGCTTGACGCTGCTG	3.99
CCGATTAACATCAGGAATCCCACTGATGTTAATCGGGTCTTGATTCGCTTGACGCTGCTG	1.55
CCGATTAACATCAAAAGTTTCCCTGATGTTAATCGGGTCTTGATTCGCTTGACGCTGCTG	5.09
CCGATTAACATCAATTTAGACGGTGATGTTAATCGGGTCTTGATTCGCTTGACGCTGCTG	1.58
CCGATTAACATCAACGTTTTCCCTGATGTTAATCGGGTCTTGATTCGCTTGACGCTGCTG	3.09
CCGATTAACATCAGGGGTATACCTGATGTTAATCGGGTCTTGATTCGCTTGACGCTGCTG	1.99
CCGATTAACATCAGGGGAAAGCATGATGTTAATCGGGTCTTGATTCGCTTGACGCTGCTG	4.81
CCGATTAACATCAAGGGCTTCCCTGATGTTAATCGGGTCTTGATTCGCTTGACGCTGCTG	1.06
CCGATTAACATCACGGAAATTTATGATGTTAATCGGGTCTTGATTCGCTTGACGCTGCTG	1.44
CCGATTAACATCAGGGGATAATATGATGTTAATCGGGTCTTGATTCGCTTGACGCTGCTG	4.49
CCGATTAACATCAATAAAGTCCCTGATGTTAATCGGGTCTTGATTCGCTTGACGCTGCTG	5.23
CCGATTAACATCACAAATTTCCCTGATGTTAATCGGGTCTTGATTCGCTTGACGCTGCTG	5.09

Sequence	binding signal [z-score]
CCGATTAACATCAGGGCAAAAAATGATGTTAATCGGGTCTTGATTCGCTTGACGCTGCTG	1.45
CCGATTAACATCATGTCTATCGGTGATGTTAATCGGGTCTTGATTCGCTTGACGCTGCTG	1.14
CCGATTAACATCAGGGGTAACACTGATGTTAATCGGGTCTTGATTCGCTTGACGCTGCTG	1.68
CCGATTAACATCACCCCAACCCCTGATGTTAATCGGGTCTTGATTCGCTTGACGCTGCTG	1.66
CCGATTAACATCACGTATTCCCCTGATGTTAATCGGGTCTTGATTCGCTTGACGCTGCTG	5.15
CCGATTAACATCAGAGGTGCTTCTGATGTTAATCGGGTCTTGATTCGCTTGACGCTGCTG	1.84
CCGATTAACATCAATAAAATTCCTGATGTTAATCGGGTCTTGATTCGCTTGACGCTGCTG	1.02
CCGATTAACATCAAGAGTTCCCCTGATGTTAATCGGGTCTTGATTCGCTTGACGCTGCTG	5.23
CCGATTAACATCACCCATTTCCGTGATGTTAATCGGGTCTTGATTCGCTTGACGCTGCTG	1.88
CCGATTAACATCAAGGGAAAAATTGATGTTAATCGGGTCTTGATTCGCTTGACGCTGCTG	4.56
CCGATTAACATCAATAATTTTCCTGATGTTAATCGGGTCTTGATTCGCTTGACGCTGCTG	1.12
CCGATTAACATCAAATTTTTCCCTGATGTTAATCGGGTCTTGATTCGCTTGACGCTGCTG	4.48
CCGATTAACATCAAAGTTTTCCCTGATGTTAATCGGGTCTTGATTCGCTTGACGCTGCTG	4.49
CCGATTAACATCACCGTTTTCCCTGATGTTAATCGGGTCTTGATTCGCTTGACGCTGCTG	3.18
CCGATTAACATCAGGGAAAATCATGATGTTAATCGGGTCTTGATTCGCTTGACGCTGCTG	3.98
CCGATTAACATCAGGAAAGTCCATGATGTTAATCGGGTCTTGATTCGCTTGACGCTGCTG	1.14
CCGATTAACATCACTCTTTCCCCTGATGTTAATCGGGTCTTGATTCGCTTGACGCTGCTG	4.08
CCGATTAACATCACCGGAAATCCTGATGTTAATCGGGTCTTGATTCGCTTGACGCTGCTG	1.78
CCGATTAACATCACCATTTTCCCTGATGTTAATCGGGTCTTGATTCGCTTGACGCTGCTG	3.64
